Source: PubChem BioAssay (NCATS)
“And” between values parts separate entries of the source, which are not always exact repeats. Equal values may be shown once. Inconclusive results are not listed. The source made the active and inactive calls. Calls follow the shape of the dose curve; as a rule, active = well fitted curve in the direction sought with a large enough effect; inconclusive = small, poorly fitted or top-dose-only effect, or another doubt; inactive = no such curve, though single readings can be large; an effect the other way counts as inactive or inconclusive.

Experiments:
[1] = qHTS of pediatric cancer cell lines to identify multiple opportunities for drug repurposing: Confirmatory screen for A673 cells (AID 1347110);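 also: cells exposed to compound for 48 h before the viability read; nearly all actives have a fitted effect of over 65% in size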; also: potency is read from the fitted curve at half-maximal effect
How it was run: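 Forty-eight-hour viability assay. Follow-up compounds ran at 11-point dilutions; positive control bortezomib at 2.3 uM final, neutral control DMSO.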

[2] = qHTS of pediatric cancer cell lines to identify multiple opportunities for drug repurposing: Confirmatory screen for SK-N-MC cells (AID 1347111);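 also: cells exposed to compound for 48 h before the readout; nearly all actives have a fitted effect of over 70% in size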; also: potency is read from the fitted curve at half-maximal effect
How it was run: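 Seed 500-1,000 cells/well; rest 5 h at 37 degrees C. Pin-transfer compounds, 11-point titration. Incubate 48 h. Add CellTiter-Glo, 15 min RT, read luminescence.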

[3] = qHTS of pediatric cancer cell lines to identify multiple opportunities for drug repurposing: Confirmatory screen for LAN-5 cells (AID 1347113); also: nearly all actives have a fitted effect of over 65% in size; also: potency is read from the fitted curve at half-maximal effect
How it was run: (§1)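 Cells (500-1,000/well) rested 5 h, then received compounds for 48 h; metabolically active cells were measured by CellTiter-Glo luminescence. Final concentrations spanned up to 46 µM (MIPE, 11-point) or 0.59 nM-46 µM (NPC, 8-point) in primary screens, 11-point in follow-ups.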

[4] = qHTS of pediatric cancer cell lines to identify multiple opportunities for drug repurposing: Confirmatory screen for NB-EBc1 cells (AID 1347115);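 also: cells exposed to compound for 48 h before the viability read; nearly all actives have a fitted effect of over 45% in size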; also: potency is read from the fitted curve at half-maximal effect
How it was run: as §1

[5] = qHTS of pediatric cancer cell lines to identify multiple opportunities for drug repurposing: Confirmatory screen for SJ-GBM2 cells (AID 1347116); also: nearly all actives have a fitted effect of over 60% in size; also: potency is read from the fitted curve at half-maximal effect
How it was run: (§2)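 Viability measured as metabolically active cells via CellTiter-Glo luminescence following 48 hours of compound exposure, 11-point dilutions in confirmatory testing. 500-1,000 cells/well plated 5 hours before dosing; controls were DMSO and 2.3 µM bortezomib.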

[6] = qHTS of pediatric cancer cell lines to identify multiple opportunities for drug repurposing: Confirmatory screen for TC32 cells (AID 1347118);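 also: cells exposed to compound for 48 h before the read; nearly all actives have a fitted effect of over 65% in size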; also: potency is read from the fitted curve at half-maximal effect
How it was run: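 Luminescent CellTiter-Glo read-out of metabolically active TC32 cells after 48 h compound exposure. Primary: MIPE 11-point, 0.78 nM–46 µM; NPC 8-point, 0.59 nM–46 µM. Confirmatory: 11-point dilutions.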

[7] = qHTS of pediatric cancer cell lines to identify multiple opportunities for drug repurposing: Confirmatory screen for Rh41 cells (AID 1347123); also: nearly all actives have a fitted effect of over 60% in size; also: potency is read from the fitted curve at half-maximal effect
How it was run: as §1

[8] = qHTS of pediatric cancer cell lines to identify multiple opportunities for drug repurposing: Confirmatory screen for RD cells (AID 1347124);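 also: cells exposed to compound for 48 h before viability readout; nearly all actives have a fitted effect of over 65% in size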; also: potency is read from the fitted curve at half-maximal effect
How it was run: as §1

[9] = qHTS of pediatric cancer cell lines to identify multiple opportunities for drug repurposing: Confirmatory screen for Rh18 cells (AID 1347125); also: nearly all actives have a fitted effect of over 55% in size; also: potency is read from the fitted curve at half-maximal effect
How it was run: as §1

[10] = qHTS of pediatric cancer cell lines to identify multiple opportunities for drug repurposing: Confirmatory screen for SK-N-SH cells (AID 1347129);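 also: cells exposed to compound for 48 h before viability read; nearly all actives have a fitted effect of over 60% in size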; also: potency is read from the fitted curve at half-maximal effect
How it was run: as §1

[11] = tested on: Zika virus NS2B-NS3 protease; test: Primary screen GU AMC qHTS for Zika virus inhibitors (AID 1347154); also: nearly all actives have a fitted effect of over 70% in size
How it was run: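 Fluorogenic AMC-substrate cleavage by noncovalent NS2B-NS3 protease complex (25 nM, pH 8.0 Tris buffer with Tween 20) followed for 15 minutes at room temperature (~20% conversion). Percent inhibition from ex340/em450 signal change, fitted by 4-parameter Hill equation.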

[12] = qHTS of pediatric cancer cell lines to identify multiple opportunities for drug repurposing: Confirmatory screen for BT-12 cells (AID 1347112); also: nearly all actives have a fitted effect of over 55% in size; also: potency is read from the fitted curve at half-maximal effect
How it was run: as §1

[13] = qHTS of pediatric cancer cell lines to identify multiple opportunities for drug repurposing: Confirmatory screen for MG 63 (6-TG R) cells (AID 1347119); also: nearly all actives have a fitted effect of over 55% in size; also: potency is read from the fitted curve at half-maximal effect
How it was run: as §1

[14] = qHTS of pediatric cancer cell lines to identify multiple opportunities for drug repurposing: Confirmatory screen for Rh30 cells (AID 1347126); also: nearly all actives have a fitted effect of over 55% in size; also: potency is read from the fitted curve at half-maximal effect
How it was run: as §1

[15] = qHTS of pediatric cancer cell lines to identify multiple opportunities for drug repurposing: Confirmatory screen for DAOY cells (AID 1347114); also: nearly all actives have a fitted effect of over 65% in size; also: potency is read from the fitted curve at half-maximal effect
How it was run: as §2

Furin (Homo sapiens) = Furin (Homo sapiens) (UniProt P09958); test: Furin counterscreen qHTS for Zika virus inhibitors (AID 1347149);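 also: purified recombinant full-length human furin enzyme at 5 nM; fluorescence gain from furin cutting a BOC-RVRR-AMC peptide substrate over 15 min; top concentration of the series differs between compounds; nearly all actives have a fitted effect of over 70% in size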
How it was run: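 Counterscreen measures cleavage of 2 microM BOC-RVRR-AMC, below its ~15 microM Km, by 5 nM full-length human furin at pH 7.0 after a 15-min compound preincubation. Inhibition derives from the 15-min fluorescence increase at 37C.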

[16] = tested on: Zika virus NS2B-NS3 protease (unlinked); test: Optimization of GU AMC qHTS for Zika virus inhibitors: Unlinked NS2B-NS3 protease assay (AID 1347151); also: series mostly up to about 52 µM; nearly all actives have a fitted effect of over 80% in size
How it was run: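 In this qHTS, compounds acted on 25 nM unlinked Zika NS2B–NS3 in pH 8.0 Tris/Tween buffer. Cleavage of an AMC peptide ran 15 min at room temperature, to about 20% conversion.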

[17] = biological target: N-terminal Xaa-Pro-Lys N-methyltransferase 1 (Homo sapiens) (UniProt Q9BV86); test: qHTS Assay for Inhibitors of N-terminal methyltransferase 1 (NTMT1): LOPAC validation of the NTMT1 SAHH-coupled ThioGlo3 Assay (AID 1347143);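 also: SAH from peptide methylation measured as thiol fluorescence via SAHH coupling and ThioGlo3; nearly all actives have a fitted effect of over 70% in size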
How it was run: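 NTMT1 125nM + cpds (various conc.), 1 min RT; add SAM 100uM/SAHH 10uM/ThioGlo3 15uM (addition mix). SAHH-coupled thiol detection, Ex340/Em450, t0 and 30 min RT; signal normalized to background. LOPAC 1280-cpd pilot.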

Measured: Potency

Sequence of Furin (Homo sapiens) (P09958 whole entry, looked up): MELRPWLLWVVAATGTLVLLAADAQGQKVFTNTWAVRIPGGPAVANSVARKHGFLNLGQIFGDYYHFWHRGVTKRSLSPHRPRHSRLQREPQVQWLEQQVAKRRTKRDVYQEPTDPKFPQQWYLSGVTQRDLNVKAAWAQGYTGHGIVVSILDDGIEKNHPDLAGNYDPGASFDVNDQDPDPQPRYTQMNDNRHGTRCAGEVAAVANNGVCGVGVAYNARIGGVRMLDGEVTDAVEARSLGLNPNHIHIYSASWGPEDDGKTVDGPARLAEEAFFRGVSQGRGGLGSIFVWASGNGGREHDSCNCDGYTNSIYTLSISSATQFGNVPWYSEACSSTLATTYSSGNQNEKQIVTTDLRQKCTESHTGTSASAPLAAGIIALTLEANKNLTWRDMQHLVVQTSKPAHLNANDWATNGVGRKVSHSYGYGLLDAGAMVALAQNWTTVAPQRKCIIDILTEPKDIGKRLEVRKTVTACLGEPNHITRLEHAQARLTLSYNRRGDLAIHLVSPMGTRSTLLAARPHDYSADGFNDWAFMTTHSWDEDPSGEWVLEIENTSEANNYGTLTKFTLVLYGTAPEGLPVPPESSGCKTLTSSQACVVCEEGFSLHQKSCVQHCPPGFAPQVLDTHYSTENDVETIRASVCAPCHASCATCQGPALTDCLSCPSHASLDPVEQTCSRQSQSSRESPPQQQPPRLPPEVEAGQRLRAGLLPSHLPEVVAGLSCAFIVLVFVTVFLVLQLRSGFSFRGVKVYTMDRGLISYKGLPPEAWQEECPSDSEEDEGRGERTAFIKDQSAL
Sequence of N-terminal Xaa-Pro-Lys N-methyltransferase 1 (Homo sapiens) (Q9BV86 whole entry, looked up): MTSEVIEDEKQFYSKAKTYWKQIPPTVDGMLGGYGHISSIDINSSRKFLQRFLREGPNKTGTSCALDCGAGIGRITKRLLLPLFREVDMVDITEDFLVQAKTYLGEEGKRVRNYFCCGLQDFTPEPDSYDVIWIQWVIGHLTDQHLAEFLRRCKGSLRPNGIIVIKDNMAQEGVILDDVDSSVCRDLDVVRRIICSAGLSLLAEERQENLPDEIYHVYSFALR

CN(C)C(=S)SSC(=S)N(C)C
active: [1] 329 nM | [2] 928 nM | [3] 185 nM | [4] 928 nM | [5] 8270 nM | [6] 1.04 µM | [7] 233 nM | [8] 16500 nM | [9] 585 nM | [10] 11800 nM
inactive: [11]

CN1[C@@H]2CC[C@H]1CC(OC(=O)c1cc(Cl)cc(Cl)c1)C2 (stereo partly specified)
inactive: [1] | [2] | [12] | [3] | [4] | [5] | [6] | [13] | [9] | [14] | [11]

CCc1ccc(C2CCNCC2)cc1
inactive: [1] | [2] | [12] | [3] | [15] | [4] | [13] | [7] | [9] | [14] | [10] | [11]

CCCCCCCCCCCC[N+](C)(C)CCOc1ccccc1
inactive: [11]
active: [1] 8270 nM | [2] 7370 nM | [3] 14700 nM | [15] 18500 nM | [6] 7.37 µM | [13] 20800 nM | [7] 7370 nM | [8] 18500 nM | [9] 20800 nM | [14] 16500 nM | [10] 20900 nM

CCOC(=O)NC(C)(C)Cc1ccc(Cl)cc1
inactive: [11]

ClC1=C(Cl)C2(Cl)C(CBr)CC1(Cl)C2(Cl)Cl (stereo unspecified)
active: [2] 10400 nM
inactive: [12] | [3] | [15] | [4] | [5] | [13] | [7] | [8] | [9] | [14] | [10] | [11]

C[C@@H]1O[C@@H](O[C@@H]2C=C3CC[C@@H]4[C@H](CC[C@]5(C)[C@@H](c6ccc(=O)oc6)CC[C@]45O)[C@@]3(C)CC2)[C@H](O)[C@H](O)[C@H]1O
inactive: [11]
active: [1] 58.5 nM | [2] 29.3 nM | [12] 41.4 nM | [3] 58.5 nM | [4] 29.3 nM | [5] 46.5 nM | [6] 0.0233 µM | [13] 8.3 nM | [8] 3.3 nM | [9] 6570 nM | [10] 26.4 nM

C[C@@H]1CC[C@H]2[C@@H](C)C(=O)O[C@@H]3O[C@@]4(C)CC[C@@H]1[C@]32OO4
inactive: [11]

COc1cc(N)c(Cl)cc1C(=O)NC1CN2CCC1CC2 (stereo unspecified)
inactive: [11]

c1ccc2c(c1)Sc1ccccc1N2CC1CN2CCC1CC2 (stereo unspecified)
inactive: [11]

O=C(O)CCCCCCNC1c2ccccc2CCc2ccccc21
inactive: [11]

O=C(O)Cc1ccccc1
inactive: [1] | [3] | [15] | [4] | [7] | [10] | [11]

CCO[C@H]1O[C@@H]2OC3(C)CC[C@H]4[C@H](C)CC[C@@H]([C@H]1C)[C@@]24OO3
inactive: [11]

CC(C)=CCN1CC[C@@]2(C)c3cc(O)ccc3C[C@@H]1[C@@H]2C
inactive: Furin (Homo sapiens) | [16] | [11]

Cc1ccc([N+](=O)[O-])[c]2c1[O][Hg]2
inactive: [11]
active: [1] 737 nM | [2] 233 nM | [12] 4140 nM | [3] 2930 nM | [15] 5220 nM | [4] 2930 nM | [5] 4140 nM | [6] 0.261 µM | [13] 5220 nM | [7] 233 nM | [8] 827 nM | [9] 5220 nM | [10] 3720 nM

NC(=O)CN1CCCC1=O
inactive: [17] | [16] | [11]

CN1C(=O)CN=C(c2ccccc2)c2cc(Cl)ccc21
inactive: [11]

C[C@@H]1C[C@@H]([C@H](O)CC2CC(=O)NC(=O)C2)C(=O)[C@@H](C)C1
inactive: [15] | [11]
active: [1] 1650 nM | [2] 928 nM and 1.31 µM | [12] 2930 nM | [3] 928 nM and 2.61 µM | [5] 2330 nM | [6] 465 nM and 522 nM | [8] 2610 nM | [14] 737 nM

O=C(CBr)Nc1ccc(Cl)cc1C(=O)c1ccccc1F
inactive: [11]

C[N+](C)(C)CCOC(=O)C(O)(c1ccccc1)c1ccccc1
inactive: [11]

CCCCCCCCC(=O)NCc1ccc(O)c(OC)c1
active: [6] 5.22 µM
inactive: [1] | [12] | [3] | [15] | [4] | [5] | [13] | [7] | [8] | [9] | [14] | [10] | [11]

CC[C@]1(O)CC[C@H]2[C@@H]3CCC4=CCCC[C@@H]4[C@H]3CC[C@@]21C
inactive: [11]

COc1ccc2c(C(=O)c3ccc(Cl)cc3)c(C)n(CC(=O)O)c2c1
active: [1] 7370 nM | [2] 10400 nM | [6] 16.5 µM
inactive: [12] | [3] | [15] | [4] | [5] | [13] | [7] | [8] | [9] | [10] | [11]
